Source: PubChem
S2 tox: viability counter-screen for ATXN expression inhibitors | S2 cells (HEK-293 line with an ATXN2-luciferase reporter) viability, CellTiter-Fluor protease fluorescence, 24 h | Potency, µM (top dose mostly 56.7 µM), hits mostly cytotoxic | hit rate 0.49% among 400,000 | AID 651635; also: potency is read from the fitted curve at half-maximal effect; nearly all actives have a fitted effect of over 40% in size
CtBP-E1A blk: blocks the CtBP interaction with E1A | hit rate 0.49% among 340,000 | AlphaScreen GST-E1A/His-CtBP binding, 1536-well; stronger effect = lower value | activity change, % (test concentration not listed); in the data active = activity change below about -65%; inconclusive = mostly about -30% to -63%; also: % is scaled to controls: 0 for no effect and ±100 for the full control effect
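GST-E1A and His-tagged CtBP (125 nM each as 5X stock) were preincubated with pin-transferred compound for 2 h at 37 °C in the dark, then glutathione donor and nickel acceptor beads were added for 1 h before AlphaScreen reading.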
TGFb inhibitor: inhibitors of TGF-b signaling | HepG2 CAGA-GFP TGF-b/SMAD3 reporter, GFP fluorescence, 18 h; TGF-beta stimulated, 500 pg/mL final | Potency, µM (highest dose often 46.1 µM), without a hit: at the top dose activity, negative = inhibition, usual class: inhibitors | hit rate 1.2% among 410,000 | AID 588855; also: potency is read from the fitted curve at half-maximal effect; % is scaled to controls: 0 for no effect and ±100 for the full control effect; nearly all actives have a fitted effect of over 65% in size
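GFP signal (ex488/em500-530) from TGF-beta-stimulated HEPG2 CAGA-GFP cells, 500 pg/mL final, 18 h at 37 degrees C in DMEM plus 1% FBS, normalized to unstimulated and DMSO-stimulated controls.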
HepG2 tox: kills HepG2 cells in TGF-b inhibitor counter-screen | hit rate 0.76% among 410,000 | HepG2 CAGA-GFP viability, ATP luminescence, 18 h | Potency, µM (series often up to 46.1 µM), for the others: at the top dose activity change, negative = cytotoxicity, most hits filed as cytotoxic; also: potency is read from the fitted curve at half-maximal effect
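CellTiter-Glo luminescence gave cytotoxicity after 18 hours at 37 degrees C. The cells were HepG2 CAGA-GFP in 1% FBS DMEM, stimulated with 500 pg/mL TGF-beta after compound addition. %Activity was normalised to no-cell wells (complete cell-killing) and DMSO (no toxicity), and curves were fitted and classified.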
Six1-Eya2 blk: Six1/Eya2 interaction inhibition; Q15475+O00167; AlphaScreen GST-Six1/His-Eya2 binding, biochemical; stronger effect = lower value; activity change, % (no concentration beside the values); hit rate 0.56% among 360,000; AID 651725; in the data active = activity change below about -65%; inconclusive = mostly about -30% to -63%; also: % is scaled to controls: 0 for no effect and ±100 for the full control effect
Target sequence (O00167 whole entry, looked up): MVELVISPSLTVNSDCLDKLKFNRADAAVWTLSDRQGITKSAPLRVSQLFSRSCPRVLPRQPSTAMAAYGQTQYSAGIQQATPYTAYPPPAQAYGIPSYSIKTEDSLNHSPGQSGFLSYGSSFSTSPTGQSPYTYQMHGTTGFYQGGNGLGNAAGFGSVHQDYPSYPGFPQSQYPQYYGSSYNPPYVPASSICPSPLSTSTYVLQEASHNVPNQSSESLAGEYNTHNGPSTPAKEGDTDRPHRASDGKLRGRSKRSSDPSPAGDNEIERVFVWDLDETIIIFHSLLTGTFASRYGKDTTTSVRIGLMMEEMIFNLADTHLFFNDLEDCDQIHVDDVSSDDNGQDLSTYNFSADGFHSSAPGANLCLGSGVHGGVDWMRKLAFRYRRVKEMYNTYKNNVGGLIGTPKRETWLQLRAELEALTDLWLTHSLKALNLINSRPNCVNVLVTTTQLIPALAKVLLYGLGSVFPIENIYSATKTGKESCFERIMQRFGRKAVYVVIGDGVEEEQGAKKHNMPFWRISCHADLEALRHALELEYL
Target sequence (Q15475 whole entry, looked up): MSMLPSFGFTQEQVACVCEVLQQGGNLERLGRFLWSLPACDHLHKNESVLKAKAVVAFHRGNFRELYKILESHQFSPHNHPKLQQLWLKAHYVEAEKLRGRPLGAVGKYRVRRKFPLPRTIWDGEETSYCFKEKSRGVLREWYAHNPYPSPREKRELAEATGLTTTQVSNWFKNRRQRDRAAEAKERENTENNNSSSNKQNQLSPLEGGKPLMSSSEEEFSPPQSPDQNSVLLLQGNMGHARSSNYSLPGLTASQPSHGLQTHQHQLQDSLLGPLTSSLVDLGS
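AlphaScreen with GST-Six1 and His-Eya2 (5X mix: 250 nM and 500 nM), glutathione donor and nickel acceptor beads; buffer 50 mM Tris pH 8.0, 300 mM NaCl, 1 mM TCEP; 1 h at 37 C in the dark.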
ATXN2 expr inh: reduces ATXN2 reporter expression in HEK-293 cells; HEK-293 ATXN2-luciferase reporter, luminescence, 24 h; Potency, µM (doses to about 57 µM), without a hit: at the highest dose activity change, negative = inhibition, actives largely listed as inhibitors; hit rate 0.72% among 360,000; AID 1745845; also: potency is read from the fitted curve at half-maximal effect; % is scaled to controls: 0 for no effect and ±100 for the full control effect; nearly all actives have a fitted effect of over 55% in size
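qHTS (up to 57 uM final) was run with 24 h compound exposure of reporter cells at 37 °C. Each well was multiplexed: SteadyGlo luminescence measured ATXN2-luciferase expression after a fluorogenic Gly-Phe-AFC viability readout (25 uM final).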
Numbers without * were called inactive; i = inactive; ? = inconclusive; . = not tested or not shown; ! = a repeat was not active; [ ] = remark or other dose. An excerpt weighted towards active compounds, which were near 2.8% of everything screened. Unless noted, calls follow the shape of the dose curve; as a rule, active = well fitted curve in the direction sought with a large enough effect; inconclusive = small, poorly fitted or top-dose-only effect, or another doubt; inactive = no such curve, though single readings can be large; an effect the other way counts as inactive or inconclusive.

SMILES	S2 tox	CtBP-E1A blk	TGFb inhibitor	HepG2 tox	Six1-Eya2 blk	ATXN2 expr inh
Cc1cc(-c2ccc(S(=O)(=O)Nc3ccc(Cl)cc3C)cc2)on1	.	.	12.6µM*	-30.8%	.	.
COC(=O)CSc1ncnc2scc(-c3ccccc3)c12	i	16.2	19.7%	30.1%	24.9	10.2%
Cc1ccc(N2CCOCC2)c2c1C(=O)c1ccccc1C2=O	i	?	7.9%	-29.5%	-75.9*	-15.3%
Cc1c(CC(=O)N[C@@H](C)C(=O)O)c(=O)oc2c(C)c3occ(-c4ccccc4)c3cc12	i	-82.9*	3.2%	-13.8%	-65.4*	-5.3%
Cc1oc2ncn(CC(C)C)c(=O)c2c1C(=O)Nc1ccc(Cl)cn1	i	.	-2.7%	-1.9%	.	2.4%
COc1ccc(-c2cc(C)cc3c2OC(CNC(=O)c2cc(C(C)C)on2)C3)nn1 (configuration not stated)	i	.	.	.	.	.
COc1ccc(OC)c(CNC(=O)C2CCCCN2S(=O)(=O)c2ccc(F)cc2)c1 (configuration not stated)	i	.	7.94µM*	-15.8%	.	-0.9%
COc1ccccc1OCC1CNC(=O)O1 (configuration not stated)	i	.	.	.	.	6.3%
CCc1nc2ccc(C(=O)NCCOc3ccc(OC)cc3)cn2c1N(C)CCCc1ccccc1	?	-28.7	14.1µM*	-46.3%	-10.4	?
O=C(NCCN1C(=O)S/C(=C\c2ccc(Cl)c([N+](=O)[O-])c2)C1=O)C1=COCCO1	.	-3.8	17.8µM*	22.4µM*	-10.0	?
Cc1nn2c(=O)cc(COC(=O)c3ccc(NC(=O)C4CCCCC4)cc3)nc2s1	.	.	-4.4%	-12.0%	.	.
COc1nc(C)cnc1NS(=O)(=O)c1cccnc1-c1ccc(-c2nnco2)cc1	.	.	.	.	.	-7.0%
O=C(Nc1cc(Cl)cc(Cl)c1)C1CC(=O)N(C2CCCC2)C1 (configuration not stated)	i	7.2	?	10µM*	-7.9	-13.2%
Cc1ccc(CNC(=O)c2c(Nc3ccccc3C)sc(C(=O)c3ccc(F)cc3)c2N)cc1	?	.	17.8µM*	15.8µM*	.	?
CC1CCC(C(C)C)C(OC(=O)Cn2c(-c3ccc(Br)cc3)[n+](C)c3ccccc32)C1 (configuration not stated)	?	.	12.6µM*	25.1µM*!	-14.4	?
COc1ccc(-c2nc3c4ccccc4ccn3c2Cc2cccc(Cl)c2)cc1OC	?	-3.6	-28.5%	-20.1%	0.7	23.8%
COC(=O)N1C(=O)[C@](CC(C)C)(c2ccccc2)N1C(=O)OC	?	8.7	8.91µM*	-61.2%	-1.8	1.5%
Cc1cc(C(=O)N/N=C/c2ccc([N+](=O)[O-])o2)c(C)o1	?	.	17.8µM*	11.2µM*	-14.8	.
O=C(CSc1nnc(CNc2ccc(F)cc2)n1Cc1ccccc1)NCc1ccco1	i	3.1	-12.7%	-0.8%	-4.5	8.3%
Cc1ccccc1C(=O)NCCc1sc(-c2ccc(Cl)cc2)nc1C	i	.	?	-12.0%	.	2.5%
O=C(CSc1ncc(-c2ccc(F)cc2)n1Cc1ccco1)Nc1ccc2c(c1)OCO2	?	-24.9	?	-31.1%	?	6.4%
C=C1c2ccccc2O[C@H](C(=O)OCC)[C@@H]1C1CCCCC1	i	17.2	-5.3%	2.4%	16.8	-0.9%
O=C1C2=C(Nc3ccccc3SC2c2ccco2)c2ccccc21 (configuration not stated)	?	?	0.0%	-29.6%	?	32.1%
CCc1ccccc1-n1c(SCC(=O)Nc2ccc(C)cc2)nc2n[nH]c(C)c2c1=N	.	.	0.0%	-42.0%	.	.
CCN(Cc1cccc(S(=O)(=O)O)c1)c1ccc(C(=C2C=CC(=[N+](CC)Cc3cccc(S(=O)(=O)O)c3)C=C2)c2ccc(O)cc2S(=O)(=O)O)cc1	.	.	?	-26.9%	.	.
SMILES	S2 tox	CtBP-E1A blk	TGFb inhibitor	HepG2 tox	Six1-Eya2 blk	ATXN2 expr inh
COC(=O)c1cc(CNC(=O)c2cccc(N(C)C)c2)cc(NC(=O)c2ccccc2Cl)c1	i	.	.	.	.	.
CCCCCOc1ccccc1/C(=C\SC)n1ccnc1	i	.	.	.	.	-12.9%
Cc1ccc2cc(C)c(SCC(=O)Nc3ccc(S(=O)(=O)N4CCCC4)cc3)nc2c1	i	-0.7	0.5%	-2.9%	-7.8	-0.2%
Cc1oc(-c2ccccc2NS(C)(=O)=O)nc1CN(C)Cc1ccc(Cl)cc1	i	.	.	.	.	.
COc1cc(Nc2c3c(nc4ccccc24)CCC3)cc(OC)c1OC	?	-3.3	?	-28.8%	-0.4	9.2%
COc1ccc(OCc2cccc(C(=O)NN)c2)cc1	i	-13.1	-3.2%	4.2%	-5.5	2.24µM*
Cc1cccc(N2CCN(c3nc4ccc(C)cc4n4cnnc34)CC2C)c1 (configuration not stated)	i	.	19.0%	-14.5%	.	-5.8%
COc1ccc(C)cc1NC(=O)Nc1nnc(N2CCCCC2)s1	i	.	18.5%	-26.9%	.	13.3%
Cc1ccc(-n2cc(CN3CCC(CO)(Cc4cccc(C(F)(F)F)c4)CC3)cn2)cc1	i	-14.2	?	11.2µM*	2.2	-33.6%[11.3 µM]
CC(C)C[C@H](NC(=O)CNC(=O)[C@H](Cc1ccc(O)cc1)NC(=O)[C@H](CO)NC(=O)[C@H](Cc1c[nH]c2ccccc12)NC(=O)[C@H](Cc1cnc[nH]1)NC(=O)[C@@H]1CCC(=O)N1)C(=O)N[C@@H](CCCN=C(N)N)C(=O)N1CCC[C@H]1C(=O)NCC(N)=O (stereo in doubt)	i	.	.	.	.	-5.3%
Cc1ccc(C)c(S(=O)(=O)NCCc2csc(-c3ccc(Cl)cc3)n2)c1	?	.	11.2µM*	-94.4%	.	?
CCOC(=O)C1=C(N)c2ccccc2CC1C1CCCC1 (configuration not stated)	i	.	12.6µM*	-116.3%	3.5	.
Cc1ccc(Cl)cc1NC(=S)NCCCSC1CCCCC1	i	-10.4	11.2µM*	-44.9%	-5.4	-10.2%
CCCCC(CC)Cn1c(N)c(C#N)c2nc3ccccc3nc21 (configuration not stated)	i	4.9	?	14.1µM*	11.7	-17.5%
O=C(COc1ccccc1[N+](=O)[O-])Nc1ccc(NC(=O)c2cc3ccccc3o2)cc1	?	6.5	?	-32.7%	-11.2	?
CC(=O)Nc1ccc(S(=O)(=O)/N=C2\C(=O)c3ccccc3C([O-])=C2n2cc[n+](-c3ccccn3)c2)cc1	?	0.3	?	-131.0%	1.0	.
C=CCc1cccc(/C=N/NC(=O)CCC(=O)Nc2ccc(C)cc2)c1O	i	-12.7	-41.8%	-38.5%	-2.5	14.1µM*
CC(=O)c1ccc(NC(=O)c2cc3sccc3n2Cc2ccc(Cl)cc2)cc1	?	.	?	-58.2%	.	-27.7%
COc1ccc(CCNCC(O)COc2cccc(Br)c2)cc1 (configuration not stated)	i	0.8	-36.7%	12.6µM*	17.0	?
CCOC(=O)c1c(CC(C)C)csc1NC(=O)CCl	?	5.4	-9.9%	20µM*	3.0	-17.9%
